# Rab9 promoter act: activators of Rab9 promoter; Huh7 Rab9 promoter-luciferase reporter, luminescence, 24 h; Potency, µM (series often up to 9.22 µM), for the others: at the highest dose activation, negative = inhibition, hits mostly activators; 320,000 compounds, 2.8% hits; AID 485297; further: % of control where 0% means no effect; nearly all actives have a fitted effect of over 60% in size
#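 Measured in stably transfected Huh7 cells bearing a Rab9 promoter–luciferase construct: 24 h compound treatment at 37 °C, followed by luminescence detection.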
# FLuc counter: inhibits or activates purified firefly luciferase, miR-21 counter-screen. 360,000 compounds, 6.9% hits. AID 588342. Potency, µM (top dose mostly 57.5 µM), for inactives: top-dose activity change, negative = inhibition, most hits filed as inhibitors. purified FLuc, Km substrates, luminescence inhibition;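 further: plate controls were vehicle for no effect and reference inhibitor for full effect; nearly all actives have a fitted effect of over 55% in size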
# Target sequence (P08659 whole entry, looked up): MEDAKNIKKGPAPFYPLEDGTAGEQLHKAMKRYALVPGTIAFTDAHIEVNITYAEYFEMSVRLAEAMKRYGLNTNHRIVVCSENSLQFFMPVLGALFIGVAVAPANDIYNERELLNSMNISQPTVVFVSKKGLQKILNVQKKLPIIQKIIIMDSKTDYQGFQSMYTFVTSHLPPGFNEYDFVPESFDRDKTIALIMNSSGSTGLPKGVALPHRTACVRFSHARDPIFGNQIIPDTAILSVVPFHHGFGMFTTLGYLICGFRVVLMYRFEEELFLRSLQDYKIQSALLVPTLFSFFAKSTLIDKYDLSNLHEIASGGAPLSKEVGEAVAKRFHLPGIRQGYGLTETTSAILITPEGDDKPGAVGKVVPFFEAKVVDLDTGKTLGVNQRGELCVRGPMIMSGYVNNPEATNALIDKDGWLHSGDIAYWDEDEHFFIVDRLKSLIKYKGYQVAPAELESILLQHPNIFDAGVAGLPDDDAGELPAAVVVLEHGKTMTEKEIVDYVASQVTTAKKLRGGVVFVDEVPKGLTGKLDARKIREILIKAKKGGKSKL
#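 Biochemical qHTS of compounds, final roughly 60 µM downward over six points, against 10 nM purified firefly luciferase using Km concentrations of substrates (10 uM D-luciferin, 10 uM ATP) in Tris acetate pH 7.5 buffer; luminescence output.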
# SMN2 splice up: enhancers of SMN2 splice variant expression; HEK293 SMN2-luciferase splicing reporter, luminescence, 30-36 h; Potency, µM (highest dose often 46.1 µM), without a hit: at the highest dose activity change, positive = activation, most hits filed as activators; 210,000 compounds, 2.8% hits; further: % of control where 0% means no effect; nearly all actives have a fitted effect of over 55% in size
#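 qHTS luciferase splicing reporter: luminescence rises when SMN2 exon 7 is included in transfected HEK293 cells. Compound exposure lasted 30-36 h at 37C, with 4.5 mM final sodium butyrate as control, followed by a ONE-Glo read.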
# ELG1 repair inh: inhibitors of ELG1-dependent DNA repair in HEK293T cells | HEK293T ELG1-luciferase reporter, luminescence, 16 h; DNA damage induced by 5-fluorouridine | Potency, µM (highest dose often 46.1 µM), for inactives: at the top dose activity change, negative = inhibition, hits mostly inhibitors | 330,000 compounds, 2.3% hits | AID 504467; further: on the % scale 0 is the no-effect control and ±100 the full control effect; nearly all actives have a fitted effect of over 55% in size
#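 DMSO vehicle served as the neutral condition. Each well held 2,000 cells given 5-fluorouridine plus compound; after 16 hr at 37 °C/5% CO2, ONE-Glo was added and luciferase measured 30 min later.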
# ELG1 genotox: genotoxicity induction in ELG1-luciferase HEK293T cells; Potency, µM (titrated, usually from 46 µM), inactives show top-dose activity change, positive = activation, most hits filed as activators; HEK293T ELG1-luciferase reporter, luminescence, 16 h; AID 504466; 330,000 compounds, 1.3% hits; further: % of control where 0% means no effect; nearly all actives have a fitted effect of over 60% in size
#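 16 hr compound incubation (37 °C, 5% CO2) of HEK293T cells carrying luciferase-tagged ELG1; luciferase then measured by ONE-Glo luminescence after 30 min at RT.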
# NPC1 prom act: activators of NPC1 promoter | Huh7 NPC1 promoter luciferase reporter, 24 h | Potency, µM (highest dose often 9.22 µM), for the others: at the highest dose activation, actives largely listed as activators | 320,000 compounds, 2.4% hits | AID 485313; further: % of control where 0% means no effect; nearly all actives have a fitted effect of over 60% in size
#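 In 1536-well qHTS, Huh7 cells harboring an NPC1 promoter–luciferase construct received compound for 24 h; activation was quantified by luminescence following luciferase reagent addition.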
# * = called active by the depositor; u = inconclusive; x = not tested or not shown; [ ] = remark or other dose. Sampled rows, rich in hits. Any-hit rate of the full collection: about 9.4%. The call rests on the fitted dose curve; in most records, active means well fitted curve in the direction sought with a large enough effect; inconclusive means small, poorly fitted or top-dose-only effect, or another doubt; inactive means no such curve, though single readings can be large; an effect the other way counts as inactive or inconclusive. Potency means the concentration at half of the fitted maximal effect.
SMILES,Rab9 promoter act,FLuc counter,SMN2 splice up,ELG1 repair inh,ELG1 genotox,NPC1 prom act
COc1ccccc1-c1cncnc1-n1ccnc1,x,x,-8.6%,x,x,x
O=C(N/N=C/c1ccccc1C(F)(F)F)c1ccc(O)cc1,u,10.7µM*,27.8%,u,u,u
Cc1sc(NC(=O)C2=COCCO2)c(C(N)=O)c1C,21.8%,16.9µM*,x,u,28.3%,13.9%
Cc1nc2ccc(S(=O)(=O)NCC(=O)N3CCCCC3)cc2s1,-5.1%,-1.8%,-14.4%,-3.6%,2.1%,-2.3%
O=c1c(Br)c(Br)cnn1-c1ccccc1,-51.1%,5.2%,-103.7%,u,-19.4%,-40.6%
COC(=O)Sc1nnc(-c2ccc(Br)cc2)o1,0.6%,19µM*,-15.3%,-1.5%,7.2%,1.6%
Cc1cccc2sc(NNC(=O)c3cc(-c4cccs4)nc4ccccc34)nc12,-0.6%,-14.3%,-72.2%,u,-3.0%,0.5%
CC(C)c1ccc(/C=N/NC(=O)CC(=O)NCc2ccccc2)cc1,-3.3%,u,29.7%,14.0%,5.0%,-7.8%
Cc1cc2nc(-c3cccc(NC(=O)c4cccc5ccccc45)c3)oc2cc1C,x,2.13µM*,6.7%,x,x,x
COc1ccc(/C=C2\SC(=O)N(CCNC(=O)C3CC4C=CC3C4)C2=O)cc1 (configuration not stated),0.708µM*,6.75µM*,25.1µM*,u,u,2.82µM*
COc1cc(C2NC(=O)N(C)C3=C2C(=O)N(c2ccccc2)C3)ccc1O (configuration not stated),x,5.4%,7.8%,x,x,x
CC(C)(C)n1ncc2c(=O)n(Cc3ccccc3)cnc21,x,2.1%,x,x,x,x
O=C(Nc1nccc(-c2cccs2)n1)c1cccs1,u,19µM*,u,u,u,2.82µM*
COc1ccc(C(=O)NCC(c2ccco2)S(=O)(=O)c2cccs2)cc1 (configuration not stated),x,-7.1%,x,x,x,x
COC(=O)C(C)NC(=O)c1ccc(C(C)(C)C)cc1 (configuration not stated),21.9%,19µM*,u,u,16.6%,21.3%
COc1ccc(/C=N/NC(=O)c2cccc(NC(=O)c3ccc(Cl)cc3)c2)c(OC)c1,u,2.69µM*,u,u,3.4%,24.3%
Cc1ccc(CNC(=O)C(=O)NCC(c2cccs2)S(=O)(=O)c2cccs2)cc1 (configuration not stated),x,-9.5%,x,x,x,x
CNC[C@H](O)[C@H](O)[C@H](O)[C@H](O)CO,x,x,7.4%[20.6 µM],x,x,x
O=C(c1ccc2c3n(nc2c1)-c1ccc(Cl)cc1CO3)N1CCOCC1,u,9.53µM*,x,u,18.3µM*,2µM*
CCC(CC)C(=O)Nc1ccc(OCc2cc(=O)n3ccc(C)cc3n2)cc1,x,-2.2%,x,x,x,x
CC1(C)Cc2c(c(N3CCCC3)nc3sc4c(N5CCN(CCO)CC5)ncnc4c23)CO1,-2.2%,-2.7%,1.2%,8.2µM*,-12.2%,-1.8%
Cn1c(=NC(=O)c2cccc([N+](=O)[O-])c2)sc2ccccc21,2.82µM*,0.338µM*,1.58µM*,u,0.82µM*,u
c1ccc(CSc2ncnc3sccc23)cc1,1.9%,-15.7%,-4.2%,u,-0.4%,-5.0%
CCS(=O)(=O)c1cccc(C(=O)Nc2ccc(-c3nc4ccccc4s3)c(O)c2)c1,x,5.5%,x,x,x,x
CC(C)(C)c1ccc(-c2nnc(SCC(=O)NC3CC3)o2)cc1,u,4.26µM*,x,u,10.2%,u
SMILES,Rab9 promoter act,FLuc counter,SMN2 splice up,ELG1 repair inh,ELG1 genotox,NPC1 prom act
COc1ccccc1N1CCN(C(=O)c2ccc(Nc3nc4ccccc4n4nnnc34)cc2)CC1,x,-4.3%,2.4%,x,x,x
COc1cccc(C(=O)NCC(c2ccc(N(C)C)cc2)N2CCc3ccccc32)c1OC (configuration not stated),x,3.0%,x,x,x,x
COc1ccc(NC(=O)CCSc2nc(-c3ccco3)cc(C(F)(F)F)n2)cc1,x,0.5%,-7.3%,x,x,x
CCOC(=O)Cc1csc(NC(=O)c2cc(=O)c3ccccc3o2)n1,12.7%,16.9µM*,5.0%,0.6%,-2.7%,-2.0%
O=S(=O)(Nc1c(F)cccc1F)c1ccc(Cl)nc1,-2.8%,-0.3%,x,u,6.3%,1.1%
O=Nc1ccc(NO)cc1,x,x,-9.2%,x,x,x
C/C(=N\NC(=O)c1c[nH]c2ccccc12)c1ccc(C)s1,u,u,x,u,u,3.16µM*
Cc1cc(C)n(C(C)CC(=O)Nc2ccc(Cl)cc2C)n1 (configuration not stated),x,0.5%,x,x,x,x
Clc1cccc(/C=N/Nc2nc(Cl)nc3ccccc23)c1,3.98µM*,4.78µM*,22.4µM*,u,u,2.82µM*
O=C(Cc1ccc(Cl)cc1)Nc1ncc([N+](=O)[O-])s1,1.41µM*,15.1µM*,-57.1%,u,-2.5%,3.8%
CN1CCN(CCCNC(=O)c2cc3c(-c4ccc(Cl)cc4)nn(C)c3s2)CC1,2.2%,-1.8%,-28.6%,u,u,-3.3%
Cc1cc2nc(-c3cccnc3SCC(=O)NC3CC3)[nH]c2cc1C,u,2.69µM*,15.8µM*,u,u,u
CCOC(=O)c1ccc(N2C(=O)c3n[nH]c(-c4ccco4)c3C2c2cccc([N+](=O)[O-])c2)cc1 (configuration not stated),-10.8%,-2.4%,-19.3%,18.4µM*,-9.2%,-17.3%
Cc1ccc(C)c(NC(=O)c2nc(S(C)(=O)=O)ncc2N(Cc2ccc(C(C)(C)C)cc2)Cc2ccco2)c1,x,1.4%,x,x,x,x
CCc1cc2c(Sc3nc4ccccc4s3)ncnc2s1,-2.5%[1.84 µM],10.7µM*,x,-13.0%,0.3%,-22.7%
CNC(=O)c1ccc(Nc2nc(-c3ccccc3)nc3ccccc23)cc1,16.1%,u,x,14.6µM*,-15.7%,15.7%
CCOC(=O)c1cnn(-c2cc(C)nc3c(-c4ccccc4)c(C)nn23)c1N,2.7%,-2.5%,12.2%,-0.6%,-3.3%,1.2%
COC(=O)c1c(O)c2ccccc2[nH]c1=O,-2.0%,3.5%,-11.0%,-1.5%,0.8%,-1.0%
CCOc1ccc(NC(=O)CN2CCN(C3c4ccccc4-c4ccccc43)CC2)cc1,-0.1%,1.9%,-2.0%,13µM*,-3.6%,-5.3%
CCOC(=O)c1ccc(Nc2nc(C(=O)OCC)nc3ccccc23)cc1,1.6%,-1.2%,23.2%,u,-10.3%,-4.6%
CN1c2ccccc2C(=O)C(=C2SCCCS2)S1(=O)=O,-3.3%,19µM*,x,-15.2%,-1.3%,0.7%

# High-throughput results (PubChem BioAssay)
